Bioassay records (PubChem)
This is one part of a sample in which hits are shown more often than they occur.
PI5P4Ka inh: PI5P4K alpha (human) kinase inhibition | P48426 | PI5P4Kalpha enzyme, ADP-Glo luminescence, 60 min; hits give low values | max response, % | hit rate 1.2% among 330,000; active = max response of -50% or lower; inconclusive = between -30% and -50%; inactive = -30% or higher; note: value at the top dose of about 77 µM
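Single end-point luminescence (ADP-Glo) quantified ADP from PI5P4Kalpha turnover; ATP 5 microM final, 1 h at RT, 0.1% CHAPS and 0.28 mM EGTA in HEPES pH 7.4.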
Tb PGK inh: T. brucei PGK inhibition; P07378; Potency, µM (titrated, usually from 57.5 µM), without a hit: at the highest dose activity change, negative = inhibition, usual class: inhibitors; PGK/GAPDH coupled, Kinase-Glo luminescence, 60 min; hit rate 0.043% among 380,000; note: potency is the fitted concentration of half-maximal effect; nearly all actives have a fitted effect of over 60% in size
Target sequence (P07378 whole entry, looked up): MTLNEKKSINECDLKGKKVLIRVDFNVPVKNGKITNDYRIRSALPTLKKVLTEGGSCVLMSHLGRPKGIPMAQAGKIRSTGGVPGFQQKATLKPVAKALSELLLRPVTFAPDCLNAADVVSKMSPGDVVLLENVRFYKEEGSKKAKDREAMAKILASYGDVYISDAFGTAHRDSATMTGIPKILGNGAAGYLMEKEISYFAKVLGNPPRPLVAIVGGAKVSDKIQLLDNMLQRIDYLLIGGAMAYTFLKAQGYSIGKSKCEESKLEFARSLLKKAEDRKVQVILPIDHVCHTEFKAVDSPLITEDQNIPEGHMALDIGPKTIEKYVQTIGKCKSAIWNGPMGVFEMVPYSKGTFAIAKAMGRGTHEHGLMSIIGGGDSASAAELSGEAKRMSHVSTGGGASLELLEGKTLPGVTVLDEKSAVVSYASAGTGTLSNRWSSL
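Luminescent ATP detection (Kinase-Glo Plus) follows a 60-minute room-temperature incubation, with wells lacking PGK as controls. Buffer: 100 mM TEA (pH 7.6), 5 mM MgCl2, 0.01% Tween-20. Coupling enzyme GAPDH (100 nM final) supplies unstable 1,3-BPG in-well.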
Pin1 inh: human Pin1 inhibition; Q13526; Pin1 FP peptide displacement, HiFluor488, 10 min; Potency, µM (titrated, usually from 115 µM), inactives show top-dose activity, negative = inhibition, most hits filed as inhibitors; hit rate 0.009% among 390,000; AID 504891; active = well fitted inhibition curve with a large enough effect in the polarisation, with a control signal flat, not every such curve was filed as active; inconclusive = small, poorly fitted or top-dose-only effect, or effect the other way, or a change in a side signal; inactive = no such curve, though single readings can be large or run the other way; the % refers to the polarisation; note: potency is the fitted concentration of half-maximal effect
Target sequence (Q13526 whole entry, looked up): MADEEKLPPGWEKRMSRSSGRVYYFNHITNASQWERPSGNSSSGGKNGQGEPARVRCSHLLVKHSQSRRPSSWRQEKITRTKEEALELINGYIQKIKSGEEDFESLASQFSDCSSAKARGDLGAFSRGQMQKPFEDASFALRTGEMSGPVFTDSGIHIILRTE
PI4K2A block: PI4K2A (human) kinase inhibition; purified PI4K2A, ADP-Glo luminescence, 1 h; hits give low values; hit rate 0.13% among 420,000; activity change, negative = inhibition, % at 76.9 µM; in the data active = activity change below about -50%; inconclusive = mostly about -30% to -49%;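 note: -100% = wells without enzyme as full effect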
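ADP-Glo luminescence measured ADP generated by PI4K2A enzyme (4 ug/mL before mixing) with 1.2 mM PI substrate (pre-mix) and 300 microM ATP (pre-mix). Tris pH7.5 buffer with MgCl2, Triton X-100; 1 h reaction at ambient temperature.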
ADP-Glo counter: ADP-Glo luciferase interference, PI5P4K counter-screen; shares compounds with PI5P4Ka inh; ADP-Glo detection counter-screen, luciferase luminescence, no enzyme; Potency, µM (doses to about 76.9 µM), without a hit: at the top dose activity change, negative = inhibition, hits mostly inhibitors; 1,100 tested, under 10 active; AID 743285
* marks the source's active call; other numbers are inactive results. Unless noted, calls come from the whole dose curve; as a rule, active = well fitted curve in the direction sought with a large enough effect; inconclusive = small, poorly fitted or top-dose-only effect, or another doubt; inactive = no such curve, though single readings can be large; an effect the other way counts as inactive or inconclusive. Unless noted, % is set by controls: 0 for no effect and ±100 for the full control effect.

How did Cc1ccccc1CS(=O)(=O)CCC(=O)NCCCN1CCN(c2ccccc2F)CC1 do in these assays?
PI5P4Ka inh: -8; Tb PGK inh: 3%; Pin1 inh: -3%; PI4K2A block: 8

How did O=C(CSc1nc2ccccc2nc1N1CCCCC1)NCc1ccc(Cl)cc1Cl do in these assays?
PI4K2A block: 2

What do the screens show for `COc1ccccc1-c1n[nH]c(=S)n1Cc1ccccc1`?
PI5P4Ka inh: -10; Tb PGK inh: -3%; Pin1 inh: -4%; PI4K2A block: 0

Results for CCOCCOC(=O)/C=C/c1ccc(OC)cc1 ?
PI4K2A block: 0

How did CC(Oc1cc2oc(=O)cc(-c3ccccc3)c2cc1Cl)C(=O)NCC1CCC(C(=O)O)CC1 (centres undefined) do in these assays?
PI5P4Ka inh: -1; Tb PGK inh: -11%; Pin1 inh: -5%; PI4K2A block: -5

What do the screens show for `CCCCNC(=O)c1onc(CSc2ccc(OC)cc2)c1C(=O)O`?
PI5P4Ka inh: -50*; Tb PGK inh: inactive; Pin1 inh: -7%; PI4K2A block: -3; ADP-Glo counter: -3%

How did CC1CCCCC12NC(=O)N(CC(=O)Nc1sc3c(c1C(N)=O)CCC3)C2=O (centres undefined) do in these assays?
PI5P4Ka inh: -60*; Tb PGK inh: inactive; Pin1 inh: inconclusive; PI4K2A block: -8; ADP-Glo counter: 0%

How did CCOC(=O)C1=C(CC)Nc2ccccc2N=C1NC(=O)c1ccc(S(=O)(=O)N(C)C)cc1 do in these assays?
PI5P4Ka inh: -51*; Tb PGK inh: 3%; Pin1 inh: 7%; PI4K2A block: 0; ADP-Glo counter: 1%

Results for N#C/C(=C\c1ccc(O)c(O)c1)C(=O)N1CCCC1 ?
PI5P4Ka inh: -17; Tb PGK inh: -5%; Pin1 inh: -7%; PI4K2A block: -2

What do the screens show for `CS(=O)(=O)c1sc2nc(-c3cccs3)cc(-c3ccccc3)c2c1N`?
PI5P4Ka inh: -52*; Tb PGK inh: inactive; Pin1 inh: 32%; PI4K2A block: -10; ADP-Glo counter: -11%

Results for CN1CCN(c2ccc(S(=O)(=O)N3CCCCC3)cn2)CC1 ?
PI5P4Ka inh: -3; Tb PGK inh: -20%; Pin1 inh: -13%; PI4K2A block: -6

Results for COc1ccc(Cl)cc1C(Nc1cccnc1)c1ccc2cccnc2c1O (centres undefined) ?
PI5P4Ka inh: -72*; Tb PGK inh: -3%; Pin1 inh: -14%; PI4K2A block: -3; ADP-Glo counter: 2%

What do the screens show for `CCOC(=O)N1CCN(C(=O)CCS(=O)(=O)c2ccc3c(c2)CCN3C(=O)CC)CC1`?
PI5P4Ka inh: inconclusive; Tb PGK inh: -3%; Pin1 inh: 0%; PI4K2A block: -1; ADP-Glo counter: -2%

What do the screens show for `CN1CCN(S(=O)(=O)c2ccc(N3CCc4ccccc4C3)nc2)CC1`?
PI5P4Ka inh: -69*; Tb PGK inh: -1%; Pin1 inh: -10%; PI4K2A block: -6; ADP-Glo counter: -6%

What do the screens show for `CCN(CC(=O)Nc1ccc(OC)cc1)C(=O)c1ccc([N+](=O)[O-])cc1`?
PI5P4Ka inh: -64*; Tb PGK inh: 1%; Pin1 inh: 9%; PI4K2A block: -3; ADP-Glo counter: 3%

Results for CN1CCN(c2ccc(CNc3nn4c(=O)c5ccccc5nc4s3)cc2)CC1 ?
Pin1 inh: 1%

What do the screens show for `Cc1ccccc1NC(=O)CSc1nc2[nH]c(=O)cc(O)c2s1`?
PI5P4Ka inh: -62*; Tb PGK inh: inactive; Pin1 inh: 9%; PI4K2A block: -1; ADP-Glo counter: -10%

Results for Nc1nc(N)c2c(OCC3CCN(Cc4ccccc4F)CC3)cccc2n1 ?
Pin1 inh: -2%

How did C[C@H](N)C(=O)N[C@@H](C)C(=O)NC1[C@H]2CN(c3nc4c(cc3F)c(=O)c(C(=O)O)cn4-c3ccc(F)cc3F)C[C@@H]12 (some centres undefined) do in these assays?
PI4K2A block: 1

What do the screens show for `CCOc1ccc(CCNC(=O)CCc2c(C)nc3cc(-c4ccccc4OC)nn3c2C)cc1`?
Tb PGK inh: -3%; Pin1 inh: inconclusive; PI4K2A block: 2

How did Cc1cccc(NC(=O)CSc2nc3[nH]c(=O)cc(O)c3s2)c1 do in these assays?
PI5P4Ka inh: -53*; Tb PGK inh: -12%; Pin1 inh: 2%; PI4K2A block: -4; ADP-Glo counter: 6%

What do the screens show for `Cn1c(=O)c2c(-c3ccccc3)n(-c3cccc(O)c3)cc2n(C)c1=O`?
PI5P4Ka inh: -50*; PI4K2A block: -3; ADP-Glo counter: -1%

What do the screens show for `Cc1ccsc1CN(C)c1ncnc2ccc(-c3ccoc3)cc12`?
PI4K2A block: -12; ADP-Glo counter: 2%

What do the screens show for `O=C1ON=C(c2ccccc2)/C1=C/c1cccnc1`?
PI5P4Ka inh: 2; Tb PGK inh: -6%; Pin1 inh: -3%; PI4K2A block: 1

What do the screens show for `COc1ccc(NC(=O)CSc2nc3nc(-c4cccs4)cc(C(F)(F)F)c3c(=O)[nH]2)c(OC)c1`?
PI5P4Ka inh: -53*; Tb PGK inh: -2%; Pin1 inh: 0%; PI4K2A block: 2; ADP-Glo counter: -1%

Results for Cn1c(SCC(=O)NC(=O)NCc2ccco2)nnc1-c1ccccc1 ?
PI5P4Ka inh: -56*; Tb PGK inh: -22%; Pin1 inh: inconclusive; PI4K2A block: -16; ADP-Glo counter: 1%

How did COc1ccc(CCNC(=O)C2CC(c3cccc(F)c3)=NO2)cc1 (centres undefined) do in these assays?
PI5P4Ka inh: inconclusive; Tb PGK inh: -1%; Pin1 inh: -4%; PI4K2A block: 1; ADP-Glo counter: -5%

What do the screens show for `NS(=O)(=O)c1ccc(-c2ccc(/C=C3\C(=O)Nc4cc(Cl)ccc43)o2)cc1`?
PI5P4Ka inh: inconclusive; Tb PGK inh: -3%; Pin1 inh: inconclusive; PI4K2A block: inconclusive

Results for Cc1cc(NC(=O)c2cc(S(=O)(=O)N3CCCCC3)ccc2C)no1 ?
PI5P4Ka inh: -54*; Tb PGK inh: -8%; Pin1 inh: inconclusive; PI4K2A block: -13; ADP-Glo counter: -8%

How did O=C(NCc1ccccc1)C(c1ccc(-c2ccccc2)cc1)n1c(=O)c(-c2ccco2)nc2ccccc21 (centres undefined) do in these assays?
PI5P4Ka inh: -73*; PI4K2A block: -21; ADP-Glo counter: -7%

How did CCNC(=O)c1ccccc1SCC(=O)Nc1ccc(F)cc1 do in these assays?
PI5P4Ka inh: -68*; Tb PGK inh: inactive; Pin1 inh: 6%; PI4K2A block: -1; ADP-Glo counter: 2%

What do the screens show for `Cc1nn(-c2ccccc2)c2nc(=O)n(-c3ccccc3)cc12`?
Tb PGK inh: 3%; Pin1 inh: 0%; PI4K2A block: -6; ADP-Glo counter: 0%

How did COC(=O)[C@]12CCCCC=C1N(Cc1cccc3ccccc13)C(=O)[C@H](CC(=O)NCc1ccc(C)o1)C2 do in these assays?
PI5P4Ka inh: -52*; PI4K2A block: -2; ADP-Glo counter: 2%
